Test results published in the supplement of paper PMC9950053.
Structures can show the parent of a compound that is named as a salt.

test system: Danio rerio larvae (5 dpf); experiment: startle (activity period 16 minus period 15, 20-s interval sound) minus DMSO control (percentage points); higher = stronger startle response than DMSO larvae; settings: 10 µM; exposure time: 3 h pre-incubation + 3 h imaging
Experimental: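 Wild-type 5 dpf zebrafish larvae (n=48 per drug, 96-well plates, 28.5 °C) were exposed to Tocris FDA-approved library compounds at 10 µM (0.1% DMSO) for 3 h before and 3 h during imaging. Images were taken every 6 s during visual (moving coloured lines) and acoustic stimuli, and larvae were tracked with the DeepLabCut-based Z-LaP Tracker. Each behavioural measure is the treated-group mean minus the DMSO vehicle control mean (n=844), in percentage points. This mapping covers compounds with 4-character plate codes.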

In order of rising startle:
1. Cc1cc(C2CCCCC2)n(O)c(=O)c1 [Ciclopirox]  -8.19
2. CN1CCC[C@@H]1CCO[C@](C)(c1ccccc1)c1ccc(Cl)cc1 [Clemastine fumarate]  -7.64
3. CN(C)CCC[C@@]1(c2ccc(F)cc2)OCc2cc(C#N)ccc21 [Escitalopram oxalate]  -7.28
4. CCN(Cc1ccncc1)C(=O)C(CO)c1ccccc1 (stereo not given) [Tropicamide]  -6.79
5. C[C@@H](O[C@H]1OCCN(Cc2n[nH]c(=O)[nH]2)[C@H]1c1ccc(F)cc1)c1cc(C(F)(F)F)cc(C(F)(F)F)c1 [Aprepitant]  -6.24
6. CC(C)C(=O)OCC(=O)[C@@]12O[C@H](C3CCCCC3)O[C@@H]1C[C@H]1[C@@H]3CCC4=CC(=O)C=C[C@]4(C)[C@H]3[C@@H](O)C[C@@]12C [Ciclesonide]  -5.21
7. OC(CNCC(O)C1CCc2cc(F)ccc2O1)C1CCc2cc(F)ccc2O1 (stereo not given) [Nebivolol hydrochloride]  -4.81
8. Cc1ccc(N(CC2=NCCN2)c2cccc(O)c2)cc1 [Phentolamine Mesylate]  -2.8
9. CC[C@H](C)C(=O)O[C@H]1C[C@@H](C)C=C2C=C[C@H](C)[C@H](CC[C@@H]3C[C@@H](O)CC(=O)O3)[C@H]21 [Lovastatin]  -1.2
10. CC/C(=C(\c1ccccc1)c1ccc(OCCN(C)C)cc1)c1ccccc1 [Tamoxifen citrate]  -1.09
11. CC(C)CN(C[C@@H](O)[C@H](Cc1ccccc1)NC(=O)O[C@H]1CO[C@H]2OCC[C@H]21)S(=O)(=O)c1ccc(N)cc1 [Darunavir]  -0.93
12. OCCOCCN1CCN(C2=Nc3ccccc3Sc3ccccc32)CC1 [Quetiapine hemifumarate]  -0.888
13. COc1ccc(-c2ccc3cc(C(=O)O)ccc3c2)cc1C12CC3CC(CC(C3)C1)C2 [Adapalene]  -0.788
14. CCOC(=O)c1ncn2c1CN(C)C(=O)c1cc(F)ccc1-2 [Flumazenil]  -0.637
15. COc1cc(Nc2c(C#N)cnc3cc(OCCCN4CCN(C)CC4)c(OC)cc23)c(Cl)cc1Cl [Bosutinib]  -0.373
16. CS(=O)(=O)CCNCc1ccc(-c2ccc3ncnc(Nc4ccc(OCc5cccc(F)c5)c(Cl)c4)c3c2)o1 [Lapatinib]  -0.148
17. CCOC(=O)[C@H](CCc1ccccc1)N[C@H]1CCc2ccccc2N(CC(=O)O)C1=O [Benazepril hydrochloride]  -0.0488
18. CC(C)(C#N)c1cc(Cn2cncn2)cc(C(C)(C)C#N)c1 [Anastrozole]  -0.0231
19. Cc1nc(Nc2ncc(C(=O)Nc3c(C)cccc3Cl)s2)cc(N2CCN(CCO)CC2)n1 [Dasatinib]  -0.00442
20. CCOC(=O)C1=C(COCCN)NC(C)=C(C(=O)OC)C1c1ccccc1Cl (stereo not given) [Amlodipine besylate]  0.141
21. Cc1cn([C@H]2C=C[C@@H](CO)O2)c(=O)[nH]c1=O [Stavudine]  0.235
22. C[C@H]1C[C@@H]2[C@H]([C@@H](O)C[C@@]3(C)[C@H]2CC[C@]3(O)C(=O)CO)[C@@]2(C)C=CC(=O)C=C12 [Methylprednisolone]  0.408
23. C[C@]12CCC(=O)C=C1CC[C@@H]1[C@@H]2[C@@H](O)C[C@@]2(C)[C@H]1CC[C@]2(O)C(=O)CO [Hydrocortisone]  0.463
24. CC(C)(C)NC(=O)[C@@H]1C[C@@H]2CCCC[C@@H]2CN1C[C@@H](O)[C@H](Cc1ccccc1)NC(=O)[C@H](CC(N)=O)NC(=O)c1ccc2ccccc2n1 [Saquinavir mesylate]  0.811
25. CCCCCOC(=O)Nc1nc(=O)n([C@@H]2O[C@H](C)[C@@H](O)[C@H]2O)cc1F [Capecitabine]  1.06
26. CN(C)CC/C=C1/c2ccccc2COc2ccc(CC(=O)O)cc21 [Olopatadine hydrochloride]  1.07
27. CC(=O)O[C@H]1C(=O)[C@@]2(C)[C@H]([C@H](OC(=O)c3ccccc3)[C@]3(O)C[C@H](OC(=O)[C@H](O)[C@@H](NC(=O)c4ccccc4)c4ccccc4)C(C)=C1C3(C)C)[C@]1(OC(C)=O)CO[C@@H]1C[C@@H]2O [Taxol]  1.37
28. Nc1ccn([C@@H]2O[C@H](CO)[C@@H](O)C2(F)F)c(=O)n1 [Gemcitabine hydrochloride]  2.17
29. CC(C)c1ccc2oc3nc(N)c(C(=O)O)cc3c(=O)c2c1 [Amlexanox]  2.27
30. CC(=O)NC[C@H]1CN(c2ccc(N3CCOCC3)c(F)c2)C(=O)O1 [Linezolid]  2.73
31. Cn1nnc2c(C(N)=O)ncn2c1=O [Temozolomide]  2.78
32. CCOc1nc2cccc(C(=O)O)c2n1Cc1ccc(-c2ccccc2-c2noc(=O)[nH]2)cc1 [Azilsartan]  3.25
33. CCCCC1=NC2(CCCC2)C(=O)N1Cc1ccc(-c2ccccc2-c2nnn[nH]2)cc1 [Irbesartan]  3.4
34. COc1cccc2c1C(=O)c1c(O)c3c(c(O)c1C2=O)C[C@@](O)(C(=O)CO)C[C@@H]3O[C@H]1C[C@H](N)[C@H](O)[C@H](C)O1 [Doxorubicin hydrochloride]  3.54
35. O=C(Nc1c(Cl)cncc1Cl)c1ccc(OC(F)F)c(OCC2CC2)c1 [Roflumilast]  3.93
36. Cc1ccccc1C(=O)Nc1ccc(C(=O)N2CCCC(O)c3cc(Cl)ccc32)c(C)c1 (stereo not given) [Tolvaptan]  4.33
37. Nc1nc(F)nc2c1ncn2[C@@H]1O[C@H](CO)[C@@H](O)[C@@H]1O [Fludarabine]  4.52
38. NS(=O)(=O)Cc1noc2ccccc12 [Zonisamide]  5.14
39. Clc1ccc(COC(Cn2ccnc2)c2ccc(Cl)cc2Cl)c(Cl)c1 (stereo not given) [Miconazole nitrate]  5.64
40. COC(c1ccccc1)(c1ccccc1)[C@H](Oc1nc(C)cc(C)n1)C(=O)O [Ambrisentan]  6.56
